The structures appear in SMILES notation. “And” between values parts separate entries of the source, which are not always exact repeats. Equal values may be shown once. Values without a mark were called inactive. The source made the active and inactive calls. Rule as the data show it: active = remaining activity below about 50%; inactive = the rest.

Sequence of Phospholipase D1 (Homo sapiens) (Q13393 whole entry, looked up): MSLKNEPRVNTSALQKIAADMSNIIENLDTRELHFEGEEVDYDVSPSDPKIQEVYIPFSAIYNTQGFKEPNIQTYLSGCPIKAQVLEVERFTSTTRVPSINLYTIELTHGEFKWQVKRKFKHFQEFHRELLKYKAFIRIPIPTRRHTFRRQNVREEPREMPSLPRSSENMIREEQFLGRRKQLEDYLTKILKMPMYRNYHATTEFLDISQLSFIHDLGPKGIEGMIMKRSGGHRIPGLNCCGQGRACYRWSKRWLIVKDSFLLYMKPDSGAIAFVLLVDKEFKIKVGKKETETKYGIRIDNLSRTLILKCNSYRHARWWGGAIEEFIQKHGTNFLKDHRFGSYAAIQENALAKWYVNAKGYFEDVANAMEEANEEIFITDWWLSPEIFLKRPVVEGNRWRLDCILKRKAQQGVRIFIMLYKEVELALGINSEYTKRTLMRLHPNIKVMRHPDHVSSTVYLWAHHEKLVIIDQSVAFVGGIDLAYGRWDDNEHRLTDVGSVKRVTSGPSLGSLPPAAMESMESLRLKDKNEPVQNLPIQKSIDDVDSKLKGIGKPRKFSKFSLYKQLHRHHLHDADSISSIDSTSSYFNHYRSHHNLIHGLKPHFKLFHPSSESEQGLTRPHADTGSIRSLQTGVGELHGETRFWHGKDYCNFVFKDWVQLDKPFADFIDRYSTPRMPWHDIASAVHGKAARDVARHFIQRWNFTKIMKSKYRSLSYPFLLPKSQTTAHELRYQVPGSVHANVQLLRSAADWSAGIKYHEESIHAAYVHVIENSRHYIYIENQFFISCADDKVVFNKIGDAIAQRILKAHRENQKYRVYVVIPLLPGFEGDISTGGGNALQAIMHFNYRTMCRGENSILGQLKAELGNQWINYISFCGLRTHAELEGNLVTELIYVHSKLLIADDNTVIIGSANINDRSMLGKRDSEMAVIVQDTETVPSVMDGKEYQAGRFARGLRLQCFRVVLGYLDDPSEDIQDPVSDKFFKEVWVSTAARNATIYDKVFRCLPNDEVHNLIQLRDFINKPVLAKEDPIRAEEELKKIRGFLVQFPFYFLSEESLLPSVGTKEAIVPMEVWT
Sequence of Phospholipase D1 (Homo sapiens) (Q13393 whole entry, looked up): as above

The assay has as its target Phospholipase D1 (Homo sapiens) (UniProt Q13393). As to the kind of experiment: cellular phospholipase D1 activity inhibition – Calu-1 cells, single concentration (AID 602144).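 Also: tested at 200 nM.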 Conditions: cellular PLD1 activity, stronger effect = lower value.
By remaining activity is commonly meant the signal under treatment as a percentage of the control signal. In the case of `O=C(NCCN1CCC2(CC1)C(=O)NCN2c1ccccc1)c1ncccc1F`, the remaining activity was 110%. As for `O=C(NCCN1CCC2(CC1)C(=O)NCN2c1ccc(F)cc1)c1cc2ccccc2[nH]1`, the remaining activity was 32.3% (active).

As for `C[C@H](CN1CCC2(CC1)C(=O)NCN2c1ccccc1)NC(=O)c1ccc(F)cc1`, the remaining activity is 34.8% (active). `O=C(c1cnc2ccccc2c1)N1CCCC1CN1CCC(n2c(=O)[nH]c3ccccc32)CC1` (stereo not given): the remaining activity was 122%. In the case of `COc1ccc(CC(=O)NCCN2CCC3(CC2)C(=O)NCN3c2cccc(F)c2)cc1OC`, the remaining activity is 108% and 107%. Regarding `O=C(NCCN1CCC2(CC1)C(=O)NCN2c1ccccc1)C1(c2ccccc2)CCC1`, the remaining activity was 94.9%. Turning to `O=C(NCCN1CCC2(CC1)C(=O)NCN2c1ccccc1)c1ccc2cc(F)ccc2c1`, the remaining activity was 73.9%.

In the case of `O=C(NCCCN1CCC2(CC1)C(=O)NCN2c1ccccc1)c1cnc2ccccc2c1`, the remaining activity was 99%. Turning to `C[C@@H](CN1CCC2(CC1)C(=O)NCN2c1ccc(F)c(F)c1)NC(=O)c1ccc(F)cc1`, the remaining activity is 22.8% (active). Take `O=C(NCCN1CCC2(CC1)C(=O)NCN2c1ccc(F)c(F)c1)c1ccc2ccccc2c1`: the remaining activity was 84.3%. As to `O=C(NCCN1CCC2(CC1)C(=O)NCN2c1ccccc1)c1cccc(F)n1`, the remaining activity is 138%.

As for `Nc1ccc(C(=O)NCCN2CCC3(CC2)C(=O)NCN3c2ccccc2)cc1OC(F)(F)F`, the remaining activity was 91.5%. For `O=C(C#Cc1ccccc1)NCCN1CCC2(CC1)C(=O)NCN2c1ccccc1`, the remaining activity is 87.1%.

For the compound `O=C(NCCN1CCC2(CC1)C(=O)NCN2c1ccccc1)c1ncc[nH]1`, the remaining activity is 62.9%. Consider `O=C(NCCN1CCC2(CC1)C(=O)NCN2c1cccc(F)c1)c1cccc(F)c1`, for which the remaining activity was 100%. In the case of `CCCCCC(=O)NCCN1CCC2(CC1)C(=O)NCN2c1cccc(F)c1`, the remaining activity was 109%. Turning to `O=C(N[C@@H](Cc1ccccc1)CN1CCC2(CC1)C(=O)NCN2c1ccccc1)c1ccc(F)c(F)c1`, the remaining activity is 75.5%. Turning to `C[C@@H](CN1CCC2(CC1)C(=O)NCN2c1ccc(F)c(F)c1)NC(=O)c1ccc2ccccc2c1`, the remaining activity is 25.7% (active). For the compound `O=C(NCCN1CCC2(CC1)C(=O)NCN2c1cccc(F)c1)c1cc2cc(F)ccc2[nH]1`, the remaining activity was 44% (active). On to `CCCCOc1ccc(C(=O)NCCN2CCC3(CC2)C(=O)NCN3c2cccc(F)c2)cc1`, for which the remaining activity was 110%. In the case of `O=C(c1ccc2ccccc2c1)N1CC(N2CCC(n3c(=O)[nH]c4ccccc43)CC2)C1`, the remaining activity is 108%. In the case of `O=C(C1CC1c1ccccc1)N1CC(N2CCC3(CC2)C(=O)NCN3c2ccccc2)C1` (stereo not given), the remaining activity was 94.4%. For `Cc1cccc(C(=O)N[C@@H](C)CN2CCC3(CC2)C(=O)NCN3c2ccccc2)c1`, the remaining activity was 70%. For `C[C@@H](CN1CCC2(CC1)C(=O)NCN2c1ccc(F)c(F)c1)NC(=O)c1cc2ccccc2[nH]1` the value was 0% (active); for `O=C(NCCN1CCC2(CC1)C(=O)NCN2c1ccccc1)c1ccnnc1`, 104%. As to `O=C(NCCN1CCC2(CC1)C(=O)NCN2c1ccc(F)c(F)c1)c1cnc2ccccc2c1`, the remaining activity is 91.3%. Consider `C[C@@H](CN1CCC2(CC1)C(=O)N(Cc1ccccc1)c1ccccc12)NC(=O)c1ccc2ccccc2c1`, for which the remaining activity was 90.4%. As to `O=C(NCCN1CCC2(CC1)C(=O)NCN2c1ccccc1)c1ccncn1`, the remaining activity is 124%. Turning to `O=C(NCCN1CCC2(CC1)C(=O)NCN2c1cccc(F)c1)C1CCCCC1`, the remaining activity was 102%. For the compound `O=C(c1ccc(F)c(F)c1)N(CCN1CCC2(CC1)C(=O)NCN2c1cccc(F)c1)C(=O)c1ccc(F)c(F)c1`, the remaining activity was 101%. Consider `O=C(NCCN1CCC2(CC1)C(=O)NCN2c1ccccc1)c1cnco1`, for which the remaining activity is 98%.

`O=C(NCCCN1CCC2(CC1)C(=O)NCN2c1ccccc1)c1ccc2ccccc2c1`: the remaining activity is 81%. For the compound `O=C(NCCCCCCN1CCC2(CC1)C(=O)NCN2c1ccccc1)c1cnc2ccccc2c1`, the remaining activity was 122%.

For the compound `O=C(NCCN1CCC2(CC1)C(=O)NCN2c1ccccc1)c1ncc(F)cc1F`, the remaining activity was 125%. Consider `O=C(c1c(F)cccc1F)N(CCN1CCC2(CC1)C(=O)NCN2c1cccc(F)c1)C(=O)c1c(F)cccc1F`, for which the remaining activity was 97.9%.

The values above are taken from PubChem BioAssay AID602144 (Vanderbilt Specialized Chemistry Center, 2011).
